Laboratory results taken from PubChem BioAssay (NCI).
About 83,000 compounds went through this panel and 20% of them were active in at least one assay; those are over-represented in the sample as a whole.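 How to read the values: 0–100, growth inhibition (40 = 60% inhibited); 0, no net growth; -100 to 0, cell death (-40 = 40% of starting cells died; -100 = all dead).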 The source made the active and inactive calls. Rule for the calls: active = growth percent below 10; inactive = the rest.

What follows are compounds tested on HL-60(TB) leukemia (assay: NCI-60 one-dose screen, 48 h (100 = growth as untreated, 0 = no growth, -100 = all killed)). Conditions: 10 µM unless noted.

Row | Compound | growth
1 | CN(C)CC1=NC2SC=C(c3ccccc3)C2C(=O)N1CC#N (stereo not given) | 86.1% (inactive)
2 | CCOC(=O)c1c(-c2ccc(Cl)cc2)c(C#N)c2c(C#N)c(N)nn2c1N | 43.4% (inactive)
3 | Cc1ccc(S(=O)(=O)N(c2ccc(Cl)cc2)c2ccc(Br)cc2C(=O)O)cc1 | 110% (inactive)
4 | COc1cc(NCC(=O)Nc2cc(Nc3cccc(C(F)(F)F)c3)ncn2)c(Cl)c(OC)c1Cl | 79.2% (inactive)
5 | Nc1nccc2c1ccn2-c1ccc(NC(=O)c2ccc(N3CCOCC3)c(C(F)(F)F)c2)cc1 | -4.36% (active)
6 | O=C1CCCCN1CCCCC#Cc1ccccc1C#Cc1ccc([N+](=O)[O-])cc1 | -25.7% (active)
7 | COc1ccc2sc3c(NCCCNCCO)nc4ccccc4c3c(=O)c2c1 | 36.5% (inactive)
8 | COc1cc(NS(=O)(=O)C(C)C)cc(-c2cc(-c3ccc(N4CCNCC4)cc3)cnc2N)c1 | 78.3% (inactive)
9 | Cn1cc(-c2nonc2-c2c[nH]c3ccc(F)cc23)c2cccnc21 | 91.7% (inactive)
10 | NC(=O)c1cc(Cl)ccc1NC(=O)/C=C/c1ccccc1 | -30.8% (active)
11 | COc1ccc(C2C(c3ccccc3)C(=O)N2c2cc(OC)c(OC)c(OC)c2)cc1I (stereo not given) | -31.6% (active)
12 | O=C1CC(c2ccc3c(c2)OCO3)c2ncn(-c3ccc(Cl)cc3)c2N1 (stereo not given) | -9.97% (active)
13 | O=C(CNC1CCCCC1)Nc1ccc(-c2nc3ccccc3s2)cc1 | 66.8% (inactive)
14 | C=CC(=O)N1CCN(c2ccc3cccc(NC(=O)c4cnc(C)cn4)c3n2)CC1 | 26.6% (inactive)
15 | Cc1cccc(-c2cc(O)c(C(=O)N3CCOCC3)s2)c1 | 24.5% (inactive)
16 | COc1nc(OC)nc(-c2cc(C(=O)c3ccc(Br)cc3)n3cc(C)cc(C)c23)n1 | 99% (inactive)
17 | O=C1C2C(c3cccs3)C=C(c3ccc(Cl)cc3)N2C(=S)N1c1ccccc1 (stereo not given) | 99.8% (inactive)
18 | O=C(Oc1ccc([N+](=O)[O-])cc1)c1ccc(CBr)cc1 | 71.8% (inactive)
19 | CC(=O)n1cc(-c2c[nH]c3ccccc23)c(-c2ccc(Cl)cc2)n1 | 135% (inactive)
20 | Cc1nc2sc(C(=O)Nc3ccccc3)c(N)c2cc1C(=O)/C=C/c1ccccc1 | 3.44% (active)

Row | Compound | growth
21 | O=C(Nc1ccncc1)C(=O)c1cn(S(=O)(=O)c2cc(Cl)cc(Cl)c2)c2ccccc12 | 58.9% (inactive)
22 | Brc1ccc(-c2cn3ccnc3c(-c3ccc(Br)cc3)n2)cc1 | 30.2% (inactive)
23 | CC(=O)O[C@H]1C[C@@H]2C(C)(C)C(=O)CC[C@@]2(C)c2ccc(C(C)C)cc21 | 99.2% (inactive)
24 | Nc1ncnc2c1c(-c1cccc(OCc3ccccc3)c1)cn2C1CC(CN2CCC2)C1 (stereo not given) | -51.5% (active)
25 | COc1ccc(F)cc1/C=C/C(=O)/C=C(/C=C/c1cc(F)ccc1OC)OB(F)F | -8.82% (active)
26 | O=C(O)C1C[C@](O)(c2ccc(F)cc2)[C@@H](c2ccc(F)cc2)O1 (stereo not given in full) | 91.6% (inactive)
27 | COc1ccc(-c2cc(=O)oc3c4c(ccc23)OCN(Cc2ccc(F)cc2)C4)cc1 | 47.9% (inactive)
28 | COc1cccc(/C=C2\C=C(c3ccccc3)N(Cc3ccccc3)C2=O)c1 | 90.7% (inactive)
29 | CC(/C=C1\SC(=S)N(CC(=O)NC(Cc2c[nH]c3ccccc23)C(=O)O)C1=O)=C\c1ccccc1 (stereo not given) | 100% (inactive)
30 | CCN1C(=S)N(CC)C2C1NC(=S)N2/N=C/C=C/c1ccccc1OC (stereo not given) | -46.4% (active)
31 | COc1cccc(-c2nc3sccn3c2-c2ccnc(NCCNS(=O)(=O)c3ccccc3)n2)c1 | 69.9% (inactive)
32 | COc1cc2c(cc1OCCCCCn1c(-c3ccc(OCc4ccccc4)cc3)nc3cc(N4CCOCC4)ccc31)N=C[C@@H]1CCCN1C2=O | 12.7% (inactive)
33 | O=C(NNC(=O)c1cccc(Cl)c1)c1ccccc1 | 94.3% (inactive)
34 | Cc1[nH]c(-c2nc3ccccc3[nH]2)c(C)c1C(=O)N1CCc2sccc2C1 | 99.3% (inactive)
35 | COc1ccc(/C=C(\C#N)n2nnc3cc(F)c(F)cc32)c(OC)c1OC | 10.4% (inactive)
36 | CC(C)(Sc1cc(C(C)(C)C)c(O)c(C(C)(C)C)c1)Sc1cc(C(C)(C)C)c(OC(=O)CCCC(=O)O)c(C(C)(C)C)c1 | 67.6% (inactive)
37 | COc1cc(-c2nc3ccccc3s2)ccc1NC(=O)COc1ccc(Cl)cc1 | 56.3% (inactive)
38 | COc1ccc(C2NC(=O)c3cc4c(cc3N2)OCO4)cc1 (stereo not given) | -42% (active)
39 | O=C1NC(=O)C(Cc2ccc(OCc3ccc(-c4ccc(Cl)cc4Cl)cc3)cc2)S1 (stereo not given) | 56.9% (inactive)
40 | COc1cc(-c2ccc[nH]2)[nH]c1/C=C1\N=C(C)C(C(=O)NC(C)C)=C1C | 26.1% (inactive)
